Common to all, as to set-up: scale not given: direction of the effect not stated beside the values
Assay [1] deals with Protein translocase subunit SecA (Escherichia coli (strain K12)) (UniProt P10408). Nature of the assay: Assay to Identify E. coli SecA ATPase Inhibitors. It counts as functional. The following applies: 30 µM.
Assay [2] concerns the target T1, Ubiquitin-activating enzyme e1, putative (Leishmania donovani (strain BPK282A1)) (UniProt E9BSI1).
T1 sequence (whole entry): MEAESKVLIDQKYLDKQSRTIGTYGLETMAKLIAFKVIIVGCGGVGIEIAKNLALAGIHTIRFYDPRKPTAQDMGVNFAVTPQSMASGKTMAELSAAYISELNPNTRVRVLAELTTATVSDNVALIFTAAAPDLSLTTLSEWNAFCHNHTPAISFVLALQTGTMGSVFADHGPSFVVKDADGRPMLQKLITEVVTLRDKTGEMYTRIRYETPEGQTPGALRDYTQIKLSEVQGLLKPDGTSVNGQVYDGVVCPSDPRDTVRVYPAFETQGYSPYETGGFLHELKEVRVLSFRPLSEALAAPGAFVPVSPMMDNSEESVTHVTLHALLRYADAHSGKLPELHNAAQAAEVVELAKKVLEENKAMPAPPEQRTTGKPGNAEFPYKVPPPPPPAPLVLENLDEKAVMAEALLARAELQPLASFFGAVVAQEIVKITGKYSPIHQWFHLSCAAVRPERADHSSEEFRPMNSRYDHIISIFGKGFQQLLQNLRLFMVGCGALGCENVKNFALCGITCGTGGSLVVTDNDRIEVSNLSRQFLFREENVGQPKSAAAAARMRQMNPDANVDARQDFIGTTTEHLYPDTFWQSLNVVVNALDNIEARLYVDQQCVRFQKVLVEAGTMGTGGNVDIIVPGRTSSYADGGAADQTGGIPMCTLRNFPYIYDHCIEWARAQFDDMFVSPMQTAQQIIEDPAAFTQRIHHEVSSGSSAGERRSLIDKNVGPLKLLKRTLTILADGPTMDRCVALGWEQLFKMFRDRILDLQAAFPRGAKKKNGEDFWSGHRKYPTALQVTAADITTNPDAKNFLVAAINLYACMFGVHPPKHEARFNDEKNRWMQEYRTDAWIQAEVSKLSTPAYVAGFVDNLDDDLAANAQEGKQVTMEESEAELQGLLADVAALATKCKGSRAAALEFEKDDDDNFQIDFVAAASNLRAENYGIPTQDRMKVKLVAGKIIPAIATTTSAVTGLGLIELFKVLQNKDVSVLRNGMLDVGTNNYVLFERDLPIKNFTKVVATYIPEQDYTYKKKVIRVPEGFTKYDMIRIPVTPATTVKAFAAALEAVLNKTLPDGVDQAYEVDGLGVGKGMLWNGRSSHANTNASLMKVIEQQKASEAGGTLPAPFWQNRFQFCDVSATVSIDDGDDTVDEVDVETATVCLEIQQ
The assay is described as follows: Leishmania donovani Ubiquitin Activating Enzyme (LdE1). In kind it is functional. The following applies: 30 µM.

In assay [3] the target is T2, Aspartate--tRNA(Asp/Asn) ligase (Mycobacterium tuberculosis (strain ATCC 25618 / H37Rv)) (UniProt P9WFW3). Note: in the data most compounds retested in dose-response had high values.
T2 sequence (whole entry): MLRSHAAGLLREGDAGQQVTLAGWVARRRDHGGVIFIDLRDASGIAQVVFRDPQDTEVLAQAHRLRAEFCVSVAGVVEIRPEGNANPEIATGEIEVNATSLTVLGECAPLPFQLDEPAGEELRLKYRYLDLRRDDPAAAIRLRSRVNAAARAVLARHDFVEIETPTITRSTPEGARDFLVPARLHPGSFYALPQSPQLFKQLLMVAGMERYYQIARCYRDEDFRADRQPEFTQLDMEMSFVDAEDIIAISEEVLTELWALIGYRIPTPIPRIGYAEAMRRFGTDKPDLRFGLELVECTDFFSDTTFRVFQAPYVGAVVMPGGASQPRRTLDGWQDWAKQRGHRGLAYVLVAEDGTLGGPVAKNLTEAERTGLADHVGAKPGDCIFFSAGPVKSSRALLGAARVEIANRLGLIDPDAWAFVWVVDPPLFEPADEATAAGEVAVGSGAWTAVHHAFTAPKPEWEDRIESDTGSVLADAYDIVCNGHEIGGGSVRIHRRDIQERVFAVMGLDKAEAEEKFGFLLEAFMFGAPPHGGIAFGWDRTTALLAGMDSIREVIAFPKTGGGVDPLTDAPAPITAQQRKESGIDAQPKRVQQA
The assay is described as follows: Assay for Asp RNA synthetase-1 from Mycobacterium tuberculosis. It counts as functional. The following applies: 30 µM.

For assay [4], the target named is AMP-activated protein kinase, AMPK (Homo sapiens) (UniProt P54646+O43741+P54619+Q9UGJ0+Q9Y478+Q13131+Q9UGI9). The assay is described as follows: AMP-dependent Kinase enzyme assay. An in vitro enzyme assay that detects ADP turnover that is directly proportional to AMPK activity. This uses naive AMPK that is activated during the assay with MK-8722. It counts as functional. The following applies: 30 µM.

The target of assay [5] is Sialic acid-binding Ig-like lectin 9 (Homo sapiens) (UniProt Q9Y336). Nature of the assay: Hs-Siglec9 ALPHAscreen SOP 20170721. The following applies: 10 µM.
Chain of Sialic acid-binding Ig-like lectin 9 (Homo sapiens) (Q9Y336 whole entry): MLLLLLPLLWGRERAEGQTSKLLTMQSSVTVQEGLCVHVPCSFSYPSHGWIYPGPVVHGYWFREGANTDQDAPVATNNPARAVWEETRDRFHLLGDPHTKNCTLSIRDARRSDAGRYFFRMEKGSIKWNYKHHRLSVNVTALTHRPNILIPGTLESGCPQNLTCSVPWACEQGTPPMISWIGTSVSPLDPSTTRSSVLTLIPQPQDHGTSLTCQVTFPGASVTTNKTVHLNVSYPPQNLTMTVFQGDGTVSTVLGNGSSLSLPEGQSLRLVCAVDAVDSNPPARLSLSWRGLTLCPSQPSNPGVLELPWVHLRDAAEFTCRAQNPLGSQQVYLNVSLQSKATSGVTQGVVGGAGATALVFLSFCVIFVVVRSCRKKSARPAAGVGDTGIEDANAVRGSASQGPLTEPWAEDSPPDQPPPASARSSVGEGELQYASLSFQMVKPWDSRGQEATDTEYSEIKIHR
Assay [6] has as its system Trypanosoma cruzi. The assay is described as follows: Trypanosoma cruzi phosphomannomutase and mannose-1-phosphate guanylyltransferase assay. It counts as functional. The following applies: 10 µM.
The target in assay [7] is T3, Arginase-2, mitochondrial (Homo sapiens) (UniProt P78540).
T3 sequence (whole entry): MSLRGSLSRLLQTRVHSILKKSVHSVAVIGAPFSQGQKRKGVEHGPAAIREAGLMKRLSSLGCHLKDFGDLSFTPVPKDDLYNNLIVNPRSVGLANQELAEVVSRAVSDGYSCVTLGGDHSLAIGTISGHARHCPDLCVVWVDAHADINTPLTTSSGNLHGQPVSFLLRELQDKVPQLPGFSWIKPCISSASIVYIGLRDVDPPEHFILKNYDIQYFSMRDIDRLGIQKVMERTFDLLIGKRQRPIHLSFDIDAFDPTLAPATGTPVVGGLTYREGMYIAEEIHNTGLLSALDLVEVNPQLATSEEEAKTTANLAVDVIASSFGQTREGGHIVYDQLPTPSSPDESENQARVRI
The assay is described as follows: in vitro enzyme assay to detect the production of urea directly proportional to the activity of Arginase II. Note: in the data most compounds retested in dose-response had high values. In kind it is functional. The following applies: 33.3 µM.

Assay [8] concerns the target T4, Proteasome subunit beta (Trypanosoma cruzi) (UniProt O96673).
T4 sequence (whole entry): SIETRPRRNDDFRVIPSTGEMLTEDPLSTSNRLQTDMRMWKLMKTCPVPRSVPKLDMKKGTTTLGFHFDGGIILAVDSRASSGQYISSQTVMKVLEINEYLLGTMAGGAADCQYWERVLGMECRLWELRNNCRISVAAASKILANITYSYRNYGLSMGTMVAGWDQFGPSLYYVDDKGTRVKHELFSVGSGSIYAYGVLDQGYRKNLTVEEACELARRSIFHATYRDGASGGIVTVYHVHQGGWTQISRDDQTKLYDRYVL
The assay is described as follows: Trypanosoma cruzi proteasome chymotrypsin-like activity (TcProtChymo) assay. Note: in the data most compounds retested in dose-response had high values. It counts as functional. The following applies: 9.37 µM.

Assay [9] is filed under the species Homo sapiens. Nature of the assay: To identify inhibition of the IFN signalling (Jak-Stat) pathway via expression of an eGFP reporter gene under the control of an IFN-stimulated response element (ISRE) containing MxA promoter. It counts as functional. The following applies: 30 µM.
In assay [10] the target is Shiga toxin 2 (Escherichia coli O157:H7) (UniProt P09385+P09386). Nature of the assay: E. coli 0.157:H7 Shiga Toxin SOP - stx2 screening assay. In kind it is functional. The following applies: 30 µM.
Assay [11] deals with T5, Tyrosyl-tRNA synthetase, putative (Trypanosoma cruzi (strain CL Brener)) (UniProt Q4DSP6).
T5 sequence (whole entry): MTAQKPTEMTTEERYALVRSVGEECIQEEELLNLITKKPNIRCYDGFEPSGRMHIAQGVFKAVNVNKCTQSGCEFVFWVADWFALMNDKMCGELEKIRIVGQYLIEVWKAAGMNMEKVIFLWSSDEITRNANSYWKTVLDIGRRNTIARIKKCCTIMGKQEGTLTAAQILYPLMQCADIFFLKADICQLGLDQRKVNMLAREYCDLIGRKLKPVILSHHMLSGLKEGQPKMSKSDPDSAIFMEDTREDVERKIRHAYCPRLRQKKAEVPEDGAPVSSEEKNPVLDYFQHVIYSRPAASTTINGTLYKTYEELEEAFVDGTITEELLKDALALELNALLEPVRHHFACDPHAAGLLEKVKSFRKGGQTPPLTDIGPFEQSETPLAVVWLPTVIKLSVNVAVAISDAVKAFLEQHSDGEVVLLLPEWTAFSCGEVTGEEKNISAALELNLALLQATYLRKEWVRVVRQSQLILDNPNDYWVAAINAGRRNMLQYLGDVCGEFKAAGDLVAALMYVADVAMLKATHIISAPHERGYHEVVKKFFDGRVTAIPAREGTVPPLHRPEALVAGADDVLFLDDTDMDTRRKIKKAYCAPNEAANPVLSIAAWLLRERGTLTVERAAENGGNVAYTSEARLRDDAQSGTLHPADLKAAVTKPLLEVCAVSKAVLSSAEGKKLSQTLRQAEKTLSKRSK
Nature of the assay: Trypanosoma cruzi tyrosyl tRNA synthetase (TcYRS) _High Tyrosine SOP. Note: in the data most compounds retested in dose-response had high values. In kind it is functional. The following applies: 30 µM.

Assay [12] has as its target T5, Tyrosyl-tRNA synthetase, putative (Trypanosoma cruzi (strain CL Brener)). The assay is described as follows: Trypanosoma cruzi tyrosyl tRNA synthetase (TcYRS) SOP. It counts as functional. The following applies: 30 µM.
In assay [13] the target is Chromo domain-containing protein 1 (Saccharomyces cerevisiae (strain ATCC 204508 / S288c) (Baker's yeast)) (UniProt P32657). The assay is described as follows: ScCHD-1 Enzyme Inhibition Assay. Note: in the data most compounds retested in dose-response had high values. In kind it is functional. The following applies: 30 µM.
Chain of Chromo domain-containing protein 1 (Saccharomyces cerevisiae (strain ATCC 204508 / S288c) (Baker's yeast)) (P32657 whole entry, the tested form may be a part): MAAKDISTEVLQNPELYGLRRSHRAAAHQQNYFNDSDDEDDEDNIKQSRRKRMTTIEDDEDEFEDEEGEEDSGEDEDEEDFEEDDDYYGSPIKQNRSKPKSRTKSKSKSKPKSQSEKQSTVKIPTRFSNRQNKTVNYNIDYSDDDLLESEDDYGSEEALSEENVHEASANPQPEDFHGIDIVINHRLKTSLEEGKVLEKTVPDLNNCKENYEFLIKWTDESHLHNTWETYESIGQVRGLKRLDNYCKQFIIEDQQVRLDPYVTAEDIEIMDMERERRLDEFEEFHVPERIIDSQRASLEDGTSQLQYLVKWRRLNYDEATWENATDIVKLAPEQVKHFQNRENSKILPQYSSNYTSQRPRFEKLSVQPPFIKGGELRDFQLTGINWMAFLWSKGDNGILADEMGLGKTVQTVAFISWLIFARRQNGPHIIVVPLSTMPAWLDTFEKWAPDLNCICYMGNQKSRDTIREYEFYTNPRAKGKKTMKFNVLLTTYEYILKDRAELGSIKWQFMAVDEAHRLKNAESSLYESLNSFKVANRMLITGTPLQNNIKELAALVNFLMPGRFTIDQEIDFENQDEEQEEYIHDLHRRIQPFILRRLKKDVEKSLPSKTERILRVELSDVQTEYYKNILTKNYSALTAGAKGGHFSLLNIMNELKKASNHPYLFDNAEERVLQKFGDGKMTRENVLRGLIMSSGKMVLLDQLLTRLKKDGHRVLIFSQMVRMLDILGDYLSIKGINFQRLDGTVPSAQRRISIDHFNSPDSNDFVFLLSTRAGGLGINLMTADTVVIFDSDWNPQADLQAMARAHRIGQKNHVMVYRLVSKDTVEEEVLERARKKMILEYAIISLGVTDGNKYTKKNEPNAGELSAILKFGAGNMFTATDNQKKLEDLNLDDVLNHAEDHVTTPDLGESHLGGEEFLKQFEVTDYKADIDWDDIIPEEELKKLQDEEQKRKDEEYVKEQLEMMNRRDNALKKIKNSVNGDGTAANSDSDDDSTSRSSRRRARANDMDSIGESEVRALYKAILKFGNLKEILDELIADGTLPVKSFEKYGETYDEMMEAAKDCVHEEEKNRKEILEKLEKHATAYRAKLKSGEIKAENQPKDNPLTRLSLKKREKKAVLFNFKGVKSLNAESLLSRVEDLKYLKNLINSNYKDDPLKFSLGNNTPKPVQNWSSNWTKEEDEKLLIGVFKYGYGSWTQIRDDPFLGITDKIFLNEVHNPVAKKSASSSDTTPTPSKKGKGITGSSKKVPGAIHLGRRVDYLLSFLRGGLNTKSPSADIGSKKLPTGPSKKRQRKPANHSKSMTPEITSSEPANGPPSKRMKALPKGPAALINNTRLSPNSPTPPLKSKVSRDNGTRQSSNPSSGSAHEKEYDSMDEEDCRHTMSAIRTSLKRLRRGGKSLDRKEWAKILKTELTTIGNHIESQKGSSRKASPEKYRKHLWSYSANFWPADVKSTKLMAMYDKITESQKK

The structures appear in SMILES notation. For some assays here: Measured potencies and affinities stand elsewhere.

Chain of Protein translocase subunit SecA (Escherichia coli (strain K12)) (P10408 whole entry): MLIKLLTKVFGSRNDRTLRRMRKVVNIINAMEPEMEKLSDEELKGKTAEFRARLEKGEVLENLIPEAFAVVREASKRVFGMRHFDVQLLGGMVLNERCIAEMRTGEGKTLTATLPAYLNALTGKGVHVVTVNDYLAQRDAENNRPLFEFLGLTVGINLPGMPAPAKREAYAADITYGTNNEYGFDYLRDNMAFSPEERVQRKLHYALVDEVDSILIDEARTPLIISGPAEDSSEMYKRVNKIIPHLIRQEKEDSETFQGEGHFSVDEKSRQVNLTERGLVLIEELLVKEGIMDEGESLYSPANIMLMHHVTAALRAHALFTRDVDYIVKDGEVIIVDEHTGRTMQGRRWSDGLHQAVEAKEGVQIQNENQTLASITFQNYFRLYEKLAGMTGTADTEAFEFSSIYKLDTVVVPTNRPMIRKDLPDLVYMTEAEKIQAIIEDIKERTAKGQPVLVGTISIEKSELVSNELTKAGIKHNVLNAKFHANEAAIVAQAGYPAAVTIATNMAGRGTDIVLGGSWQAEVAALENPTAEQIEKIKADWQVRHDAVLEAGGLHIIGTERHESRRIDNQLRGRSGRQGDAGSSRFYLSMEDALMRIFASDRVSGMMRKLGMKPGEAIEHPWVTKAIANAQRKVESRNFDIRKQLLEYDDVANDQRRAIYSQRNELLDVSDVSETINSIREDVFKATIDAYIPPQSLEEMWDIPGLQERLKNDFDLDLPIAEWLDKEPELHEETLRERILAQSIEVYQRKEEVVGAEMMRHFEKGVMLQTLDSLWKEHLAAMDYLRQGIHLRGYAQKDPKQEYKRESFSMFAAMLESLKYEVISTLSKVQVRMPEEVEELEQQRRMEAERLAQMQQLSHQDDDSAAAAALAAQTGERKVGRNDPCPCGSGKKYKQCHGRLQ

For the molecule `CNC(=O)c1ccc2c(c1)C1(CCN(CC(C)C)CC1)C(=O)N2`, the Percent Effect in assay [1] is -7.23%; in [2], 5.41%; in assay [3], 3.94%; in assay [4], -0.561%; in assay [5] it was -0.632%; in assay [6], -4.2%. Besides, the Percent Effect in [7] stood at 0.248%; in assay [8], 3.52%; in assay [9] it was 3.77%; in assay [10], 7.05%; in assay [11] it was 4.3%; in [12], 11.1%. Besides, the Percent Effect in [13] was -2.94%.

As to `CC(C)N1CCOCC2(CN(Cc3ccccn3)CCO2)C1` (stereo not given), the Percent Effect is -1.27% in [1]; 10.4% in [2]; 5.23% in assay [3]; 2.61% in [4]; -0.373% in [5]; -2.86% in assay [6]. Also, the Percent Effect in [7] was 5.81%; in [8] it was 3.65%; in assay [9], 5.84%; in assay [10] it was -12.2%; in assay [11], 6.35%; in assay [12], 3.85%. Also, in assay [13], the Percent Effect was -3.65%.

For `COCCO[C@@H]1C[C@H]2CN(C(=O)c3ccc(C)nc3)CCN2C1`, the Percent Effect in assay [1] is 0.459%; in assay [2], 10.7%; in assay [3], 6.84%; in assay [4], -2.91%; in assay [5] it was 3.06%; in assay [6] it was -3.86%. The Percent Effect in assay [7] is -51.4%; in [8] it was 8.89%; in assay [9] it was -12.5%; in [10], -18.6%; in [11] it was 4.17%; in [12], 15%. The Percent Effect in assay [13] was -6.6%.

For the molecule `c1cncc(CN2CC[C@H]3O[C@@H](COCC4CC4)CC[C@H]32)c1`, the Percent Effect in assay [1] is -2.96%; in [2], -2.67%; in assay [3], -5.28%; in assay [4], 10.2%; in [5], 2.62%; in assay [6], -0.591%. In addition, the Percent Effect in assay [7] was 7.23%; in assay [8] it was -2.38%; in assay [9], 8.64%; in assay [10], -10.9%; in [11], 4.25%; in assay [12] it was 6.41%. In assay [13], the Percent Effect is 3.34%.

As for `O=C1[C@H]2CN(CC3CC3)C[C@H]2CN1c1ccsc1`, the Percent Effect in assay [1] was -6.19%; in assay [2] it was -2.7%; in [3] it was 1.21%; in assay [4], 4.91%; in [5] it was -3.17%; in [6], -2.44%. For the same molecule, the Percent Effect in assay [7] is -1.59%; in assay [8] it was 6.27%; in [9], -11.2%; in assay [10], -5.46%; in assay [11], 3.24%; in assay [12], 0%. Further, the Percent Effect in assay [13] amounted to 5.84%.

Source of the values: ChEMBL document CHEMBL3988442, “University of Dundee, Small-Polar-MMV Screening Library” (2021).
